Reference: PubChem BioAssay AID652068 (The Scripps Research Institute Molecular Screening Center, 2013)
Among all 4,300 compounds or so, about 4,000 (93%) were called active. The set was probably picked from earlier hits. Only a sample is shown. Values without a mark were called inactive.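 How the source made its calls: active means inhibition above its plate's cutoff, the mean test-well inhibition plus 3 SD (cut at about 4.8% in these data); inactive means the rest.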

Test: displacement of TO-PRO-1 from CAG DNA duplex, counter-screen for rCAG RNA repeat binder project, biochemical, fluorescence, TO-PRO-1 dye, d(CAG) DNA oligo (AID 652068);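 further: 0% = DNA dye mix with DMSO and 100% = 100 µM mitoxantrone; hits displace the dye from DNA and so lower well fluorescence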
Conditions: d(CAG) DNA oligo TO-PRO-1 dye displacement, at 3 µM, stronger effect = higher value

SMILES	inhibition
CCc1ccc(OC(C)C(=O)Nc2ccc(S(=O)(=O)Nc3cc(C)on3)cc2)cc1 (centres undefined)	5.12% (active)
Cc1cc(C)cc(Oc2c(C(F)(F)F)oc3cc(OCC(=O)O)ccc3c2=O)c1	4.02%
O=C(O)c1ccc(NN=CC2=C(N3CCOCC3)/C(=C/c3ccccc3)CC2)cc1	30.8% (active)
O=c1oc(-c2ccccc2NS(=O)(=O)c2ccc(Cl)cc2)nc2ccccc12	8.49% (active)
O=c1cc(CN2CCN(S(=O)(=O)/C=C/c3ccccc3)CC2)c2ccc(O)cc2o1	13.1% (active)
O=C(Nc1nncs1)c1ccccc1NS(=O)(=O)c1cccs1	6.44% (active)
C=CCn1c(=S)[nH]c2scc(-c3ccco3)c2c1=O	15.4% (active)
Cc1ccc(S(=O)(=O)N2[C@@H](c3ccc(Br)cc3)C(C(=O)O)=C[C@H]2CC2CCCC2)cc1	34.4% (active)
O=C(Nc1ccccc1)Nc1nc2ccccc2s1	14.7% (active)
COCCNC(=O)Nc1ccc2nc(-c3ccco3)c(-c3ccco3)nc2c1	28.6% (active)
CC(=O)Nc1ccc(S(=O)(=O)Nc2nc(-c3ccc(C(C)(C)C)cc3)cs2)cc1	30.7% (active)
Cc1ccc(S(=O)(=O)N2[C@@H](c3ccccc3F)C(C(=O)O)=CC[C@H]2c2ccc(Cl)cc2)cc1	29.3% (active)
Cc1cc(OC(C)C(=O)Nc2ccc(S(=O)(=O)Nc3onc(C)c3C)cc2)cc(C)c1Cl (centres undefined)	26.6% (active)
COc1ccc(-c2nc3ccc(Br)cn3c2Cc2ccc(C)cc2)cc1OC	5.84% (active)
CSc1nnc(NC(=O)c2nc(S(=O)(=O)Cc3ccc(C)cc3)ncc2Cl)s1	11.6% (active)
Cc1ccc(-n2c(SCC(=O)Nc3ccc(S(=O)(=O)Nc4nccs4)cc3)nnc2-c2ccncc2)cc1	35.9% (active)
COC(=O)c1sc(-c2ccc(C(C)(C)C)cc2)cc1NC(=O)/C=C/C(=O)O	41.3% (active)
O=C(O)CC/C(=C\c1cc2c(cc1Br)OCO2)c1nc2ccccc2s1	13.3% (active)
CC(C)c1ccc(CC(=O)N2CCC2(C)C(=O)NS(=O)(=O)c2ccc(C(C)(C)C)cc2)cc1 (centres undefined)	25.3% (active)
COc1ccc(S(=O)(=O)NCCc2c[nH]c3ccccc23)cc1OC	0.56%
CCc1nnc(NS(=O)(=O)c2ccc(N=Cc3c(C)[nH]n(-c4ccc(C)cc4)c3=O)cc2)s1	32.2% (active)
CCOC(=O)c1ccccc1N1C(=O)C2Sc3[nH]c(=O)sc3C(/C=C/c3ccccc3)C2C1=O (centres undefined)	18.1% (active)
N#Cc1c(-c2ccccc2)nc(SCc2cccc(C(F)(F)F)c2)[nH]c1=O	50% (active)
CC(=O)Nc1ccc(C(=O)Nc2nc(-c3cc(C)n(Cc4ccccc4)c3C)cs2)cc1	14.6% (active)
CC(Oc1ccc2c(-c3ccccc3)cc(=O)oc2c1)C(=O)NC(Cc1c[nH]c2ccccc12)C(=O)O (centres undefined)	16.9% (active)

SMILES	inhibition
CCc1nnc(NS(=O)(=O)c2ccc(NC(=S)NC(=O)c3cccs3)cc2)s1	16.6% (active)
CC(=O)Nc1ccc(-c2csc(NC(=O)Nc3ccccc3)n2)cc1	22.8% (active)
CCc1ccc(N2CC(C(=O)Nc3ccc(S(=O)(=O)Nc4nccs4)cc3)CC2=O)cc1 (centres undefined)	16.7% (active)
N#Cc1c(-c2ccccc2)nc(SCc2ccc([N+](=O)[O-])cc2)[nH]c1=O	17.4% (active)
COc1ccc(COC(=O)NC(C(=O)O)c2ccccc2)cc1 (centres undefined)	1.1%
Cc1ccc(C(=O)/C=C/Nc2ccc(S(=O)(=O)Nc3onc(C)c3C)cc2)cc1	16.3% (active)
O=C(O)c1ccc(N/N=C/c2cn(-c3ccccc3)nc2-c2cccs2)cc1	23% (active)
CC(C)=CCCC1(C)C=Cc2c(ccc3c2[nH]c2cc(O)c(C)cc23)O1 (centres undefined)	15.3% (active)
N#Cc1ccccc1CN1C(=O)S/C(=C/c2cccn2-c2cccc(C(=O)O)c2)C1=O	25.7% (active)
O=C(CCc1ccccc1Cl)Nc1ccc(S(=O)(=O)Nc2nccs2)cc1	10.9% (active)
Cc1ccc(NC(=S)NNC(=O)CSc2nnc(SCc3ccccc3Cl)s2)cc1	18.8% (active)
CCCCCCC(=O)Nc1nc(C)c(-c2csc(Nc3cc(Cl)ccc3OC)n2)s1	11.6% (active)
COc1ccc(-c2cc(C(=O)NC(Cc3c[nH]c4ccccc34)C(=O)O)c(C)o2)cc1OC (centres undefined)	16.9% (active)
Cc1cc(C)c2nc(-c3cccnc3)cc(C(=O)Nc3ccc(S(=O)(=O)Nc4onc(C)c4C)cc3)c2c1	58.6% (active)
CCc1nnc(NS(=O)(=O)c2ccc(NC(=O)c3cccc(OC(F)(F)C(F)F)c3)cc2)s1	22.8% (active)
O=C(Cc1ccccc1)Nc1ccc(C(=O)Nc2ccccc2C(=O)O)cc1	10.5% (active)
CCN(CC)C(=O)CSC(Nc1cccc(F)c1)=C(C#N)C#N	13.2% (active)
O=C(NNc1c2ccccc2nc2ccccc12)c1cc2ccccc2cc1O	27.7% (active)
O=C(Nc1ccccc1)Nc1nnc(COc2ccccc2F)s1	24.9% (active)
CCSc1nsc(NC(=O)Nc2cccc(C(C)=O)c2)n1	12.6% (active)
CC(C)c1ccc(Nc2nnc(SCC(=O)c3nnc(-c4ccccc4)o3)s2)cc1	27.2% (active)
Cc1ccc(S(=O)(=O)Nc2nc3ccccc3s2)cc1[N+](=O)[O-]	6.62% (active)
Cn1c2ccccc2c2cc(/C=C(\NC(=O)c3ccccc3)C(=O)NCC(=O)O)ccc21	12.6% (active)
Cc1ccc(S(=O)(=O)N2[C@@H](c3cccc4ccccc34)C(C(=O)O)=C[C@H]2C(C)(C)C)cc1	15.6% (active)
